# Results published in the supplement of paper PMC10849652.
# Targets with a hit are over-represented here; the source holds about 7,900 in all. About 0.6% of all pairs of compound and target were hits. Unmarked numbers belong to inactive results.
# Columns and labels:
# Assay in all cases: log2 fold change, soluble protein after heating vs DMSO (PISA); higher = thermal stabilisation; K562 cells, 10 uM, 30 min; active = over 0.2 and 3.5 SD of the protein, either way, in both replicates (recomputed)
# [1] = compound: CS(=O)(=O)c1ccc(-c2cnc(N)c(C(=O)Nc3ccccc3)n2)cc1
# Procedure, shortened: (§1)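 Quantification of soluble protein used TMTpro 16plex LC-MS/MS, with channel sums equalised. Samples were the supernatant after 21,000xg for 90 min of pooled aliquots from K562 cells (2×10^6 cells/mL) treated with 10 μM compound for 30 min, heated for 3 min over 48°C-58°C, and extracted in PBS with 0.5% NP-40 at 4°C. Values, from duplicates, describe thermal stability against control samples on a log2 fold-change scale.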
# crizotinib = compound: C[C@@H](Oc1cc(-c2cnn(C3CCNCC3)c2)cnc1N)c1c(Cl)ccc(F)c1Cl [crizotinib]
# Procedure, shortened: as §1
# [2] = compound: C[C@@H]1COCCN1C2=NC(=NC(=C2)C3(CC3)S(=O)(=O)C)C4=C5C=CNC5=CC=C4
# Procedure, shortened: as §1
# [3] = compound: C[C@H](C1=CC=C(C=C1)C(=O)NC2=C3C=CNC3=NC=C2)N
# Procedure, shortened: as §1
# duvelisib = compound: C[C@H](Nc1ncnc2nc[nH]c12)c1cc2cccc(Cl)c2c(=O)n1-c1ccccc1 [duvelisib]
# Procedure, shortened: as §1
# gandotinib = compound: Cc1cc(Nc2cc(CN3CCOCC3)c3nc(C)c(Cc4ccc(Cl)cc4F)n3n2)n[nH]1 [gandotinib]
# Procedure, shortened: as §1
# tozasertib = compound: Cc1cc(Nc2cc(N3CCN(C)CC3)nc(Sc3ccc(NC(=O)C4CC4)cc3)n2)n[nH]1 [tozasertib]
# Procedure, shortened: as §1
# [4] = compound: Cc1cc(SCc2sc(-c3ccc(C(F)(F)F)cc3)nc2C)ccc1OCC(=O)O
# Procedure, shortened: as §1
# doramapimod = compound: Cc1ccc(-n2nc(C(C)(C)C)cc2NC(=O)Nc2ccc(OCCN3CCOCC3)c3ccccc23)cc1 [doramapimod]
# Procedure, shortened: as §1
# ispinesib = compound: Cc1ccc(C(=O)N(CCCN)[C@@H](c2nc3cc(Cl)ccc3c(=O)n2Cc2ccccc2)C(C)C)cc1 [ispinesib]
# Procedure, shortened: as §1
# Sequence of UniProt Q9H1E3 (Q9H1E3 whole entry, looked up): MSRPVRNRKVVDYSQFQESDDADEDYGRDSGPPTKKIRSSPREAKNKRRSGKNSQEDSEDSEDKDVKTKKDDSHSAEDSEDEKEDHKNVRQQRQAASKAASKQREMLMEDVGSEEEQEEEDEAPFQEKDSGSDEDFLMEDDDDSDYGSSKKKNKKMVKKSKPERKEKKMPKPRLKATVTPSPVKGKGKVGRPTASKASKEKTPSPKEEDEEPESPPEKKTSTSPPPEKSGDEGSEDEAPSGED
# Sequence of UniProt Q9H3P2 (Q9H3P2 whole entry, looked up): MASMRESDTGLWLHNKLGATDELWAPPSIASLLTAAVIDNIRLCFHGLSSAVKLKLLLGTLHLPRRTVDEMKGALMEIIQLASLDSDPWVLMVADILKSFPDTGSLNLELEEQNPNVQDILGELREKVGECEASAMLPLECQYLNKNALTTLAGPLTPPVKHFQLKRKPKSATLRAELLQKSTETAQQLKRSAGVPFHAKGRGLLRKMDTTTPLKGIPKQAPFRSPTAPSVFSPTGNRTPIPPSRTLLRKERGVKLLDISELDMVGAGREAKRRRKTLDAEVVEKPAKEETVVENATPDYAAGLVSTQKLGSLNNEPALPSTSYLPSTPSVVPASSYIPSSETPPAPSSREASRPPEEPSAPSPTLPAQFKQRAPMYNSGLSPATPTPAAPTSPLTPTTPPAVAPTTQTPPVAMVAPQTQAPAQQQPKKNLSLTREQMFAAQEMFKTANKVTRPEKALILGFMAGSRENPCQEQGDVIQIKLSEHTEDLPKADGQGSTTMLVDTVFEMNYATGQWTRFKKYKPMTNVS
# Sequence of UniProt O60934 (O60934 whole entry, looked up): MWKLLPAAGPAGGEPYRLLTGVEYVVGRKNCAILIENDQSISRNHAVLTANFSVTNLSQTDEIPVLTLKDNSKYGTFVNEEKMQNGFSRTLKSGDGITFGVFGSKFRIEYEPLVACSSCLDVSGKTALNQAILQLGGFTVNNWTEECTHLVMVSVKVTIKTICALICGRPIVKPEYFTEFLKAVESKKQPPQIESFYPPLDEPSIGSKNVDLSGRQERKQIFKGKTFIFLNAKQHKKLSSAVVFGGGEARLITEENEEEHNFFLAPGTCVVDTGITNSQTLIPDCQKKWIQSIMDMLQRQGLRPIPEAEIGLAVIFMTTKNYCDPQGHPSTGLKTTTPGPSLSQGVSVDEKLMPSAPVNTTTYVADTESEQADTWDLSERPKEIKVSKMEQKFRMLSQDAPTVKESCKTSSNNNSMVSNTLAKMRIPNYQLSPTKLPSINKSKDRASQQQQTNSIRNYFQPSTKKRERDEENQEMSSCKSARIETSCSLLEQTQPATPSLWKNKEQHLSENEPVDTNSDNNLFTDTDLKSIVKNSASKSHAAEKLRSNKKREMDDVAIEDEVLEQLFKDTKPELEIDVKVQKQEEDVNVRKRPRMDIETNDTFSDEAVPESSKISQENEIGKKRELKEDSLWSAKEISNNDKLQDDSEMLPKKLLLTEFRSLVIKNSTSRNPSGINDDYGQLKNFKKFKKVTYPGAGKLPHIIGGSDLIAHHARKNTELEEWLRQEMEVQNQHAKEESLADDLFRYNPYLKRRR
# Sequence of UniProt Q8N4C8 (Q8N4C8 whole entry, looked up): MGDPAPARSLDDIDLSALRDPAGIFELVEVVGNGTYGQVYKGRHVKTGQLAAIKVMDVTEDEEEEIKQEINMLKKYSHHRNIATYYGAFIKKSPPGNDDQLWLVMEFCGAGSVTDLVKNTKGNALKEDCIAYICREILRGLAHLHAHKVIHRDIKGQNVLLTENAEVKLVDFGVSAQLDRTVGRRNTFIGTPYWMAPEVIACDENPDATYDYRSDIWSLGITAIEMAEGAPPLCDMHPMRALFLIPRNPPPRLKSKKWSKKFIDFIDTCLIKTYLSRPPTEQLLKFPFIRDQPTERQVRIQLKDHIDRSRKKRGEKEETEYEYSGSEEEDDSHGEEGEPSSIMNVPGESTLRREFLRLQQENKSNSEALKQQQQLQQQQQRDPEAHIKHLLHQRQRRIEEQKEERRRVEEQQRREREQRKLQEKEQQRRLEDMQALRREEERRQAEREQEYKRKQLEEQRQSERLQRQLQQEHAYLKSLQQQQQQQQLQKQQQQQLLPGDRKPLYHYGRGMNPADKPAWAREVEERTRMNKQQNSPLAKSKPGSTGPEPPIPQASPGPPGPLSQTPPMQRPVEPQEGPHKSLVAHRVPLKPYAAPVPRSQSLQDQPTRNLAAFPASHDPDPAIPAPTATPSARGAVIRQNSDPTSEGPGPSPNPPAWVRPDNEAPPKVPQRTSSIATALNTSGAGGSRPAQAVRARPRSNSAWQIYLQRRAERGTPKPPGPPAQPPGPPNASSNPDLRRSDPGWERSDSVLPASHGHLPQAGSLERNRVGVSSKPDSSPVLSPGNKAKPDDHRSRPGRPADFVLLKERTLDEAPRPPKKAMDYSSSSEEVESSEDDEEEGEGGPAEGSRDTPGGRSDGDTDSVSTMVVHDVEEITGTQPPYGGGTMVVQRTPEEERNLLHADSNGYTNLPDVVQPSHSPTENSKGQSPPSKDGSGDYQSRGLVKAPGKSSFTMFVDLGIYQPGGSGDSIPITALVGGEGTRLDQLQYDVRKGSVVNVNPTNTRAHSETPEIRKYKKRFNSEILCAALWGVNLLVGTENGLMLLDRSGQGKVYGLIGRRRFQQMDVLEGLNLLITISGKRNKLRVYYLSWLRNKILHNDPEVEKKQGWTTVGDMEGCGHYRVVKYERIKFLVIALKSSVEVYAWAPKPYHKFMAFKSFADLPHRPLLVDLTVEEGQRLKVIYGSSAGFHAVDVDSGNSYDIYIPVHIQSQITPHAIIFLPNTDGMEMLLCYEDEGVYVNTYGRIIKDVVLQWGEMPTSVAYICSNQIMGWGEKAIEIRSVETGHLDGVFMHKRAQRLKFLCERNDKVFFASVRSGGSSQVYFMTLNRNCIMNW
# Sequence of UniProt P43246 (P43246 whole entry, looked up): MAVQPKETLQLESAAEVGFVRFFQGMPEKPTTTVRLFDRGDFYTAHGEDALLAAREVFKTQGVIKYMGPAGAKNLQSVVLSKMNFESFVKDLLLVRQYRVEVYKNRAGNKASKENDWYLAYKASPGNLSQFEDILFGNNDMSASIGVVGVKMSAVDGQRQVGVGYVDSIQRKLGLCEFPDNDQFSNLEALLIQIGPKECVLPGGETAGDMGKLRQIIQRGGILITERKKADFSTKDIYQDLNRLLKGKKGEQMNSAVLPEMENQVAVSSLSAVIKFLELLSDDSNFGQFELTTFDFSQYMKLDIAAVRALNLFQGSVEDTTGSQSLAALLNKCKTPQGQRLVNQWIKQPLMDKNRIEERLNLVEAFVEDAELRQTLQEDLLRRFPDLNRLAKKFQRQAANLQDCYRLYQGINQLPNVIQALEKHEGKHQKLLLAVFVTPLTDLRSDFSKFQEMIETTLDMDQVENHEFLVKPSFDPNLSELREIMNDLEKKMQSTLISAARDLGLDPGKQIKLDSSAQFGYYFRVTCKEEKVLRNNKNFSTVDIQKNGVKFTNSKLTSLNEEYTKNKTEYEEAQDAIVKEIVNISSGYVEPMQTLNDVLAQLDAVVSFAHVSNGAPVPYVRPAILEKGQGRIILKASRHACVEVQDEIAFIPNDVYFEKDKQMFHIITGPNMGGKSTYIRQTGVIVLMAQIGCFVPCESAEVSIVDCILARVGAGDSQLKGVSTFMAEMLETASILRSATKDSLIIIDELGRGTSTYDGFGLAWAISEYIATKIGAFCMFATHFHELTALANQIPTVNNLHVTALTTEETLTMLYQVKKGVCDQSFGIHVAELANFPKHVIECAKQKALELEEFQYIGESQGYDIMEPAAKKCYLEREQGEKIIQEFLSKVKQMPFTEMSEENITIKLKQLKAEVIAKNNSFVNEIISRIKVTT
# Sequence of UniProt Q13469 (Q13469 whole entry, looked up): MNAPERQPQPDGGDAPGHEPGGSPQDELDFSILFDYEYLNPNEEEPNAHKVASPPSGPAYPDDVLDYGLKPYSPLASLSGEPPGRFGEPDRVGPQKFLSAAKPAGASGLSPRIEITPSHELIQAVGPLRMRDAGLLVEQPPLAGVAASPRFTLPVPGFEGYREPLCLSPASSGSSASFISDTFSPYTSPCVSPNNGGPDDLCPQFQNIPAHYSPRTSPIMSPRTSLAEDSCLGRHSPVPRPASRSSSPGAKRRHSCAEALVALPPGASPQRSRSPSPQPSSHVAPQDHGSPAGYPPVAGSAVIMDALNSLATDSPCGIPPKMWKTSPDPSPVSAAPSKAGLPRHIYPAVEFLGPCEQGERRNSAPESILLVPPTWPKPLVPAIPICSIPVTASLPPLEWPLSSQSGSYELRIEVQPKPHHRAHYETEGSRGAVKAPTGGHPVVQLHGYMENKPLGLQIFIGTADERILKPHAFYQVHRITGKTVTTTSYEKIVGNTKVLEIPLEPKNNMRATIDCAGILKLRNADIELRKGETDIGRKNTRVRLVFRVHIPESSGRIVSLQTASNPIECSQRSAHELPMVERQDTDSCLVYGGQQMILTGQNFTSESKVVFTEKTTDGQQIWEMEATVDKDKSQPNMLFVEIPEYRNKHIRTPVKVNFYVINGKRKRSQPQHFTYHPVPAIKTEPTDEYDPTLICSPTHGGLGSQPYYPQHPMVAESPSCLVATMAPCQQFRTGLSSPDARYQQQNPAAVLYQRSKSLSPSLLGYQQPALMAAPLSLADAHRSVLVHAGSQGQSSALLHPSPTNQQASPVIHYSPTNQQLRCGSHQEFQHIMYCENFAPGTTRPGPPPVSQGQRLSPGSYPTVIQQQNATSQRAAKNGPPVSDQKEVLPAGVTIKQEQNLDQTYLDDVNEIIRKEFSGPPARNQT
# Sequence of UniProt Q9UH92 (Q9UH92 whole entry, looked up): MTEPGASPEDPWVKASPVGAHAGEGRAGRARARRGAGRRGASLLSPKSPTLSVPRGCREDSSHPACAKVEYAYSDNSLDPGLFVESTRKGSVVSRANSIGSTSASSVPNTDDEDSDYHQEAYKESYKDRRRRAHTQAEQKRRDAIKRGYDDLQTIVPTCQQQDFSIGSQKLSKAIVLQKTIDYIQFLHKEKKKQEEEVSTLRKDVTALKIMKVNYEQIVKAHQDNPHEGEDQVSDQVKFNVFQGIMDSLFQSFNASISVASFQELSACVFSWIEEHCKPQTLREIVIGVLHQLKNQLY
Target,log2 fold change [1],log2 fold change (crizotinib),log2 fold change [2],log2 fold change [3],log2 fold change (duvelisib),log2 fold change (gandotinib),log2 fold change (tozasertib),log2 fold change [4],log2 fold change (doramapimod),log2 fold change (ispinesib)
NDUFS4 (UniProt O43181),-0.035,-0.089,-0.027,0.086,-0.086,0.164,-0.098,-0.058,0.018,-0.216
NRF1 isoform 4 (UniProt Q16656),0.03,0.071,0.275,-0.107,0.053,-0.125,0.074,0.017,-0.003,-0.004
MSH3 (UniProt P20585),-0.029,0.045,-0.031,0.047,0.07,-0.096,-0.003,0.024,0.035,0.088
NSUN2 (UniProt Q08J23),-0.107,-0.034,0.031,0.008,-0.077,-0.151,0.065,0.053,0.067,-0.098
NQO1 (UniProt P15559),0.055,-0.004,0.069,-0.06,0.165,-0.062,0.011,0.152,-0.008,0.05
OXA1L (UniProt Q15070),-0.042,-0.064,0.004,-0.018,0.021,0.012,0.005,0.018,-0.01,-0.1
NUCKS1 (UniProt Q9H1E3),-0.147,0.274 (active),-0.133,0.029,0.005,0.001,-0.064,-0.089,-0.03,0.168
PAAF1 (UniProt Q9BRP4),-0.003,-0.003,0.078,-0.071,0,-0.035,-0.042,0.018,-0.022,0.047
NUP98 (UniProt P52948),0.031,-0.02,0.007,-0.009,0.007,-0.044,0.04,0.1,0.022,0.001
MRPS26 (UniProt Q9BYN8),0.097,0.005,0.009,0.291,0.002,0.158,0.146,0.065,0.059,-0.421 (active)
NELFA (UniProt Q9H3P2),-0.01,0.082,0.198,-0.011,0.118,0.004,0.142,0.234,-0.014,-0.068
NEK3 (UniProt P51956),-0.086,0.08,0.19,-0.19,-0.032,0.103,0.083,0.05,-0.014,-0.006
NOL7 (UniProt Q9UMY1),-0.054,0.065,-0.661,0.415,-0.201,0.124,-0.001,0.003,0.187,-0.052
OXSR1 (UniProt O95747),0.031,-0.127,0.021,0.011,0.037,-0.096,-0.013,0.095,0.011,-0.055
MINK1 (UniProt Q8N4C8),0.032,-0.207,-0.038,-0.067,0.022,-0.024,-0.149,0.073,-0.035,-0.032
NDUFS7 (UniProt O75251),0.013,-0.109,0.029,-0.019,0.053,-0.108,-0.046,0.013,-0.02,-0.114
MRPS9 (UniProt P82933),-0.001,0.011,0.036,0.202,-0.023,-0.054,-0.055,0.086,0.031,-0.344 (active)
MLX (UniProt Q9UH92),-0.038,-0.188,0.092,-0.001,-0.131,-0.239,-0.043,0.115,0.03,-0.186
OGFOD1 (UniProt Q8N543),0.034,-0.001,0.042,0.003,0.046,-0.009,-0.02,-0.021,-0.015,-0.043
NCOA7 (UniProt Q8NI08),-0.003,-0.17,0.012,-0.034,0.091,-0.238 (active),-0.052,0.031,0.082,-0.037
NBN (UniProt O60934),0.02,0.009,0.038,-0.063,0.105,-0.069,0.028,0.116,-0.004,0.008
MSH2 (UniProt P43246),0.057,0.04,0.056,-0.038,0.08,-0.02,0.072,0.117,-0.067,0.09
NDFIP1 (UniProt Q9BT67),0.349,-0.004,0.045,-0.167,0.039,0.052,0.046,0.08,-0.068,0.015
MRPS18B (UniProt Q9Y676),-0.187,-0.047,0.075,0.145,0.006,-0.028,0.016,0.157,0.029,-0.397 (active)
NUMB (UniProt P49757),0.056,-0.189,0.07,-0.068,-0.05,-0.06,-0.082,0.006,-0.012,-0.073
NFATC2 (UniProt Q13469),0,-0.154,-0.175,0,0.003,0.048,0.02,0.024,0.027,-0.18
NIPSNAP2 (UniProt O75323),-0.014,0.083,0.068,-0.041,0.019,0.057,-0.084,0.105,-0.106,0.162
MOV10 (UniProt Q9HCE1),-0.086,0.032,-0.258,0.254,-0.059,0.239,0.01,-0.023,0.103,-0.093
